GLP-1R inv ag = qHTS of GLP-1 Receptor Inverse Agonists (Inhibition Mode); 1.6% of 410,000 active; Glucagon-like peptide 1 receptor (Homo sapiens), P43220; Potency, µM (doses to about 38.3 µM), without a hit: at the top dose activity change, negative = inhibition, usual class: inhibitors; HEK293 GLP-1R CRE-luciferase, luminescence, 24 h; GLP-1R form is constitutively active; further: on the % scale 0 is the no-effect control and ±100 the full control effect; nearly all actives have a fitted effect of over 55% in size
Target sequence (P43220 whole entry, looked up): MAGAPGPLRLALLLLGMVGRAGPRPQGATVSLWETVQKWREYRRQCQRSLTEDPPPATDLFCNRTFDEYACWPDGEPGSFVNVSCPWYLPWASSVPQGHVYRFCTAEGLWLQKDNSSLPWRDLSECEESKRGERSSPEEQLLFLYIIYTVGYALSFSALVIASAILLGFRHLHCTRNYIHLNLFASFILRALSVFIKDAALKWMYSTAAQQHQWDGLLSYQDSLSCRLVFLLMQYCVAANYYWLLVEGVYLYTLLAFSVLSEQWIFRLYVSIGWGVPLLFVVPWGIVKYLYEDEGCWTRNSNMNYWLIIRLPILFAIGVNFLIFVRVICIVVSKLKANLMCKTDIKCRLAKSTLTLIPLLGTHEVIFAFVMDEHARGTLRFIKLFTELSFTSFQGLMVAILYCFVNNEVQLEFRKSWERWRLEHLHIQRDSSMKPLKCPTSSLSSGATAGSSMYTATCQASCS
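Using stably transfected HEK293 (constitutively active GLP-1R, cAMP-luciferase reporter), compounds were incubated 24 hr and luciferase measured by luminescence.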
HEK293 tox = qHTS of GLP-1 Receptor Inverse Agonists: Cytotox Screen | Potency, µM (doses to about 38.3 µM), for inactives: top-dose activity change, negative = inhibition, most hits filed as inhibitors | HEK293 cAMP-luciferase reporter cells, luminescence, 24 h | 0.13% of 410,000 active;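 further: loss of luciferase light is scored as toxicity; on the % scale 0 is the no-effect control and ±100 the full control effect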
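Cells in DMEM/10% Nu serum/1% pen-strep, 1536-well format. Pre-incubated 12 h, dosed with 23 nL compound, incubated a further 24 h. Luciferase detection, 12 min at room temp, luminescence.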
GLP-1R agonist = qHTS of GLP-1 Receptor Agonists; Glucagon-like peptide 1 receptor (Homo sapiens), P43220; 0.007% of 380,000 active; AID 624172, 2012; Potency, µM (top dose mostly 45.6 µM), without a hit: at the highest dose activation, hits mostly activators; HEK293 GLP-1R CRE-luciferase, luminescence, 4-6 h; cells express a hypersensitive GLP-1R form; further: % of control where 0% means no effect
ClpP mod = qHTS Assay for Activators of ClpP | ATP-dependent Clp protease proteolytic subunit (Bacillus subtilis (strain 168)), P80244 | purified B. subtilis ClpP, FRET peptide cleavage, 20 min | Potency, µM (series often up to 57.5 µM), for the others: top-dose activity change, negative = active | 1.9% of 340,000 active | AID 651965, 2013; active means well fitted falling curve with a large enough effect; inconclusive means small, poorly fitted or top-dose-only effect; inactive means no such curve, though single readings can be large or run the other way; further: the source files actives as falling curves though it sought activators and does not explain the sign; nearly all actives have a fitted effect of over 65% in size
Target sequence (P80244 whole entry, looked up): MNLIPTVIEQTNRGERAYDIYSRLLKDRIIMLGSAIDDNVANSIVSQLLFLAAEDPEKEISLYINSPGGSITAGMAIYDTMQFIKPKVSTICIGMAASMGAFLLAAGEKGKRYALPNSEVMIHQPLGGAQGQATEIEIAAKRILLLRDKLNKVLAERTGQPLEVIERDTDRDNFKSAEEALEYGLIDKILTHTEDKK
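Purified B. subtilis ClpP, 10 microg/mL final in Tris/HCl pH8 with KCl, BSA, glycerol and Tween-20, cleaved an Abz/nitrotyrosine-quenched decapeptide. Fluorescence (ex 320, em 430) was read at 0 and 20 min at room temperature. Delta was normalized to 5.8 microM ADEP and DMSO/no-enzyme controls.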
Active calls of the source: *; i = inactive; u = inconclusive; x = no result shown; [ ] = another dose, or the depositor's remark. Hits are enriched below; roughly 3.2% of the tested compounds scored in any of these assays. Unless noted, the call rests on the fitted dose curve; in most records, active means well fitted curve in the direction sought with a large enough effect; inconclusive means small, poorly fitted or top-dose-only effect, or another doubt; inactive means no such curve, though single readings can be large; an effect the other way counts as inactive or inconclusive. Potency means the concentration at half of the fitted maximal effect.

SMILES	GLP-1R inv ag	HEK293 tox	GLP-1R agonist	ClpP mod
COc1ccc(-c2cn3c(n2)sc2cc(C(=O)NCCC4=CCCCC4)ccc23)cc1	15.6%	3.2%	x	4.3%
CN(C)c1ccc(C(=C2c3ccccc3-c3ccccc32)c2ccc(N(C)C)cc2)cc1	x	x	x	1.4%
Cc1c(-c2ccccc2)[n+](=O)c(-c2ccco2)c(C)n1[O-]	7.2%	2.8%	5.3%	28.2µM*
COc1ccc(N2CCN(C(=O)COC(=O)c3oc4ccc(OC)cc4c3C)CC2)cc1	-18.2%	13.4%	-12.4%	25.1µM*
COc1ccc(/C=N/NC(=O)c2ccccc2OC)cc1COc1ccc(C)cc1	13.5%	0.5%	-8.0%	25.1µM*
O=C(CO)NCCCOc1cccc(CN2CCCCC2)c1	x	x	1.5%	x
Cn1nc(C(F)(F)F)c(C(=O)Nc2ccc(F)cc2F)c1Sc1cccc(Cl)c1	12.6µM*	-0.7%	-10.4%	-3.2%
Cc1ccnc(NC(=O)c2cc(-c3ccc(Cl)s3)nc3ccccc23)c1	7.94µM*	3.7%	6.3%	x
O=C(Oc1cccc2cccnc12)c1ccc(Br)o1	-12.5%	-26.3%	5.4%	-1.7%
Cc1cc(-c2ccc(F)cc2)nc2cc(C(N)=O)nn12	30.0%	2.1%	4.6%	u
COc1ccccc1N1CCN(c2ncnc3c2c(-c2ccccc2)cn3-c2cccc(C)c2)CC1	10.7%	-2.8%	x	11.2µM*
O=c1c2c(-c3ccc(Cl)cc3)ccnc2[nH]n1-c1ccccc1	2.9%	2.5%	-2.3%	3.7%
COc1ccc2[nH]c(C)c(CCNS(=O)(=O)c3cc(F)ccc3OC)c2c1	-0.9%	-3.0%	x	0.6%
Cc1ccc(OCc2nc3ccccc3n2C(C(=O)Nc2c(C)cccc2C)C2CC2)cc1 (stereo not drawn)	u	-0.9%	x	-3.8%
CCn1c(=O)n(CC)c2cc(N3CCCCC3)c(NC(=O)Nc3cc(Cl)ccc3OC)cc21	-21.2%	-16.0%	x	28.2µM*
CNC(=O)Cn1ncc2c3ccccc3n(C)c2c1=O	-1.8%	0.3%	9.3%	3.7%
CCCCCCCCN1C(=O)[C@H](CC(=O)NCCc2ccccc2OC)C[C@@]2(C(=O)OCC)CCC=C12	12.6µM*	-13.7%	x	-4.8%
O=S(=O)(NCc1c(Cl)cccc1Oc1ccccc1)c1ccccc1	10µM*	24.0%	5.2%	x
O=C(Cn1c2c(c(-c3ccccc3)cc1=O)CCCC2)N1CCCCCC1	12.6µM*	12.1%	3.2%	0.1%
Cc1ccc2nc(-c3ccc(NC(=O)COC(=O)c4ccc([N+](=O)[O-])o4)cc3)sc2c1	-20.9%	-1.7%[1.53 µM]	-5.0%	28.2µM*
CC1=C(c2ccc(C)cc2)S(=O)(=O)N(Cc2ccc(C(=O)NCc3ccccc3F)cc2)C1=O	9.2%	0.0%	x	4.3%
Cc1cccc(NS(=O)(=O)c2ccc(C3CCCCC3)cc2)c1	u	u	-9.2%	1.6%
CCC(C)N(CCNC(=O)c1ccc2c(c1)NC(=O)c1ccccc1S2)C1CCCCC1 (stereo not drawn)	3.55µM*	u	5.5%	1.9%
O=C(C1CC12CCCC2)N1CCC(CO)(Cc2ccccc2Cl)CC1 (stereo not drawn)	10µM*	0.1%	-2.4%	0.2%
O=C(c1nc(-c2ccc(Cl)cc2)n2c1CCCCC2)N1CCN(c2ccc(F)cc2)CC1	10µM*	-14.3%	x	-0.3%
SMILES	GLP-1R inv ag	HEK293 tox	GLP-1R agonist	ClpP mod
O=C(c1ccc2c(c1)N(Cc1cccc(Cl)c1)C(=O)c1ccccc1S2=O)N1CCN(c2cccc(C(F)(F)F)c2)CC1 (stereo not drawn)	u	-4.4%	x	-3.8%
COc1nc(-c2cccs2)cc(-c2ccc(C)cc2)c1C#N	-8.3%	-14.0%	-13.7%	3.98µM*
COCCCNC(=O)Cn1c(=O)n(CCCC(=O)NCc2ccc(C)cc2)c(=O)c2ccccc21	-1.6%	3.1%	-2.5%	-5.0%
CCOC(=O)c1ccc(S(=O)(=O)N2CCN(c3nc(-c4ccccc4)nc4ccccc34)CC2)cc1	x	x	x	-1.4%
CCCCn1c(CNC(=O)C23CC4CC(CC(C4)C2)C3)nnc1SC(C)CC (stereo not drawn)	3.55µM*	-14.7%	2.4%	-1.8%
O=C(NCCN1CCCCC1)Nc1ccc(F)cc1	-3.6%	-1.4%	-1.5%	0.4%
CC1(C)CC2CC(C)(CN2S(=O)(=O)c2ccc(C(=O)Nc3ccc(Cl)c(S(=O)(=O)N4CCOCC4)c3)cc2)C1 (stereo not drawn)	3.55µM*	-11.8%	-16.6%	u
CCC/C=C/c1ccc(CN2C(C(C)C)C(=O)N(Cc3cn(CC4CCCCC4)nn3)CCS2(=O)=O)cc1 (stereo not drawn)	u	-9.9%	8.3%	-5.7%
COc1ccc2cc(CNc3ccccc3)c(=O)n(CC(=O)Nc3ccc(C(C)=O)cc3)c2c1	-1.8%	-3.9%	3.2%	0.1%
Brc1ccc(-c2ccc(/C=N/Nc3nc(N4CCOCC4)nc(N4CCOCC4)n3)o2)cc1	7.9%	4.2%	14.3%	x
Cc1ccc(NC(c2nnc(-c3ccccc3)o2)c2ccccc2F)c([N+](=O)[O-])c1 (stereo not drawn)	3.4%	1.8%	x	-2.1%
COc1ccc(C(C(=O)Nc2ccc3c(c2)OCCO3)n2c(=O)c(-c3cc4ccccc4[nH]3)nc3ccccc32)cc1 (stereo not drawn)	u	459.6%	x	34.2%
Cn1ccc2c(OCC(=O)NCc3ccc(F)cc3)cccc2c1=O	10.8%	-1.4%	x	-8.1%
Cc1ccc(C(=O)N2CCN(c3ccc(NC(=S)NC(=O)c4cccs4)cc3)CC2)cc1	8.91µM*	-8.4%	6.8%	x
Cc1c(Br)c([N+](=O)[O-])nn1CC(=O)NCc1ccco1	12.5%	-3.6%[1.53 µM]	-10.8%	35.5µM*
COc1cccc(NC(=O)CN2C(=O)CSc3ccc(S(=O)(=O)N4CCCC4)cc32)c1	-39.1%	8.8%	x	-1.7%
S=C(NCCc1ccc(Cl)cc1)Nc1ccc(Cl)cc1Cl	10µM*	u	-3.9%	-1.0%
CC(NC(=O)c1ccco1)C12CC3CC(CC(C3)C1)C2 (stereo not drawn)	10µM*	1.0%	-2.2%	2.7%
COc1ccc(C(C(=O)NC2CCCC2)N(C(=O)c2ccoc2C)c2ccc(C)c(C)c2)cc1 (stereo not drawn)	10µM*	-7.5%	9.4%	x
COc1cccc(OCCSc2nc3ccccc3n2CC(=O)N2CCOCC2)c1	2.6%	-0.3%	x	0.0%
Cc1cc(C)c2oc(C(=O)Nc3c(C(=O)c4ccc(F)cc4)oc4ccccc34)cc(=O)c2c1	5.7%	1.4%	x	-0.2%
O=C(Nc1ccc2ccccc2c1)C(C1CC1)n1c(=O)c(-c2cc3ccccc3[nH]2)nc2ccccc21 (stereo not drawn)	5.01µM*	i	x	-8.0%
CCOc1ccc2oc(-c3ccccc3)c(C(=O)N3CCN(C)CC3)c2c1	0.0%	u	0.1%	11.2µM*
O=C(NCc1ccccc1Cl)c1ccc(NC(=O)N2CCSc3ncccc32)cc1	10.1%	5.6%	x	28.2µM*
COc1ccc(CNC(=O)C2CCN(C(=O)N3CCOc4ccc(Cl)cc43)CC2)cc1	-23.8%	4.8%	x	-2.1%
O=C(/C=C/c1ccc(Cl)cc1)NCCCN1CCOCC1	-11.9%	4.1%	2.1%	0.4%
Cc1cc(C)n(CC(O)Cn2c3ccccc3c3ccccc32)n1 (stereo not drawn)	10µM*	0.5%	3.8%	-16.7%
COc1ccc(C(=O)NCCn2cc(SCc3c(F)cccc3Cl)c3ccccc32)cc1	u	4.7%	-4.0%	-0.8%
COc1ccc(CNc2ncnc3c2c(-c2ccccc2)cn3-c2cccc(C)c2)cc1	-1.5%	1.2%	x	-4.5%

From PubChem
